Results on nine molecules are retold here after PubChem BioAssay AID504890 (The Scripps Research Institute Molecular Screening Center, 2011).

Values without a mark were called inactive.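 The calls were made as follows: active = EC50 at or below 10 µM; inactive = EC50 above 10 µM.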

This assay is described as follows: FP signal increase by Cy5-IP20 peptide alone, dose response, artefact control for PKA-R2B complex activator project, biochemical, fluorescence polarization, 1536-well HTS (AID 504890). The following applies: Cy5-IP20 FP artifact counterscreen, no PKA-R2B complex. On the technique in general: In fluorescence polarisation assays a small probe gives low polarisation when free and higher when bound to something large.
By EC50 is commonly meant the concentration needed to bring the measured effect to its halfway point. Turning to `CCOP1(=O)OCC2OC(n3cnc4c(N)ncnc43)C(O)C2O1` (centres undefined), the EC50 is greater than 114 µM.

With `CCCC(=O)Nc1ncnc2c1ncn2[C@@H]1O[C@@H]2COP(=O)(O)O[C@H]2[C@H]1OC(=O)CCC`, the EC50 was greater than 114 µM.

For `O=C(O)c1sccc1SCc1ccc(Cl)cc1Cl`, the EC50 is greater than 114 µM.

In the case of `Nc1nc2c(nc(Br)n2[C@@H]2O[C@@H]3COP(=O)(O)O[C@H]3[C@H]2O)c(=O)[nH]1`, the EC50 is greater than 114 µM.

For the molecule `O=S(=O)(O)c1cccc2c(N=Nc3ccc(O)c4ncccc34)cccc12`, the EC50 was greater than 114 µM.

For `Nc1ncnc2c1nc(Br)n2[C@@H]1O[C@@H]2COP(=O)(O)O[C@H]2[C@H]1O`, the EC50 was greater than 114 µM.

For the molecule `CN(C)c1ccc(N=Nc2ccc(S(=O)(=O)O)cc2)c2ccccc12`, the EC50 was greater than 114 µM.

On to `CCCC(=O)Nc1ncnc2c1ncn2[C@@H]1O[C@@H]2OP(=O)(O)OC[C@H]2[C@H]1OC(=O)CCC`, for which the EC50 was greater than 114 µM.

On to `Nc1ncnc2c1nc(Sc1ccc(Cl)cc1)n2[C@@H]1O[C@@H]2COP(=O)(O)O[C@H]2[C@H]1O`, for which the EC50 is greater than 114 µM.
